Inconclusive results are not listed. Calls of active or inactive are those of the source. The call rests on the fitted dose curve; in most records, active means well fitted curve in the direction sought with a large enough effect; inconclusive means small, poorly fitted or top-dose-only effect, or another doubt; inactive means no such curve, though single readings can be large; an effect the other way counts as inactive or inconclusive.
Tests used:
[1] = test system: CRL-7250; experiment: Cytotoxic Profiling of Annotated Libraries Using Quantitative High-Throughput Screening (AID 1296008); conditions: Five cell lines viability, CellTiter-Glo ATP luminescence, 48-72 h; max response: stronger effect = lower value; further: nearly all actives have a fitted effect of over 60% in size; further: potency means the concentration at half of the fitted maximal effect; on max response: on the % scale 0 is the no-effect control and ±100 the full control effect
How it was run: (§1)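 Compounds were pin-transferred onto cells and incubated 48 or 72 hr at 37 degree Celsius, 95% humidity. CellTiter-Glo was added, plates sat 10 min at room temperature, then ATP-coupled luminescence was imaged as the viability read-out.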

[2] = test system: HEK293; experiment: as above; conditions: Five cell lines viability, CellTiter-Glo ATP luminescence, 48-72 h; max response: stronger effect = lower value
How it was run: as §1

[3] = test system: HaCat; experiment: as above; conditions: Five cell lines viability, CellTiter-Glo ATP luminescence, 48-72 h; max response: stronger effect = lower value
How it was run: as §1

[4] = test system: KB-3-1; experiment: as above; conditions: Five cell lines viability, CellTiter-Glo ATP luminescence, 48-72 h; max response: stronger effect = lower value
How it was run: as §1

[5] = test system: NIH3T3; experiment: as above; conditions: Five cell lines viability, CellTiter-Glo ATP luminescence, 48-72 h; max response: stronger effect = lower value
How it was run: as §1

[6] = test system: HACAT; experiment: qHTS assay to identify novel small-molecules to repurpose for Merkel cell carcinoma treatment (AID 1296009); conditions: MCC and control cell lines, CellTiter-Glo viability, 72 h; at 44.8 µM (top of the series) unless noted; further: nearly all actives have a fitted effect of over 60% in size
How it was run: (§2)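 qHTS format: cells treated with library compounds in DMSO across 8 (NPC) or 11 (MIPE) concentrations. Readout after 72 hr at 37 degree celsius was CellTiter-Glo luminescence.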

[7] = test system: HEK293T; experiment: as above; conditions: MCC and control cell lines, CellTiter-Glo viability, 72 h; series mostly up to 44.8 µM
How it was run: as §2

[8] = test system: C33A; experiment: Primary qHTS to identify gynecologic anti-cancer compounds using libraries of approved drugs and bioactive compounds (AID 1345084); conditions: Gynecologic cancer cell panel viability, ATPlite luminescence, 48 h; series mostly up to 57.5 µM; further: on the % scale 0 is the no-effect control and ±100 the full control effect; nearly all actives have a fitted effect of over 55% in size
How it was run: (§3)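 In this quantitative HTS, cell killing is estimated from loss of ATP-dependent luciferase light. Cells see five compound concentrations over a 48 h exposure.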

[9] = test system: CAOV3; experiment: as above; conditions: Gynecologic cancer cell panel viability, ATPlite luminescence, 48 h; series mostly up to 57.5 µM
How it was run: as §3

[10] = test system: CASKI; experiment: as above; conditions: Gynecologic cancer cell panel viability, ATPlite luminescence, 48 h; series mostly up to 57.5 µM
How it was run: as §3

[11] = test system: Es-2; experiment: as above; conditions: Gynecologic cancer cell panel viability, ATPlite luminescence, 48 h; series mostly up to 57.5 µM
How it was run: as §3

[12] = test system: HeLa; experiment: as above; conditions: Gynecologic cancer cell panel viability, ATPlite luminescence, 48 h; series mostly up to 57.5 µM
How it was run: as §3

CC(=O)O[C@@H]1C[C@@]23C[C@@]24CC[C@H](OC2OC[C@@H](O)[C@H](O)[C@H]2O)C(C)(C)[C@@H]4CC[C@H]3[C@]2(C)CC3OC4(C[C@@H](C)C3[C@@]12C)OCC1(C)OC14 (stereo partly specified)
inactive: max response [1] -1.36% | outcome [2] | outcome [3] | max response [4] -4.87% | max response [5] 3.69% | outcome [6] inactive [at 17.4 µM] | Potency [7] | Potency [8] | Potency [9] | Potency [10] | Potency [11] | Potency [12]

NCCCC[C@H](NC(=O)[C@@H]1Cc2ccccc2CN1C(=O)CCC(=O)c1ccccc1)C(=O)NCC(c1ccccc1)c1ccccc1
inactive: outcome [1] | outcome [2] | outcome [3] | outcome [4] | max response [5] 3.99% | outcome [6] | Potency [7] | Potency [8] | Potency [9] | Potency [10] | Potency [11] | Potency [12]

CCOC(=O)[C@H](CCc1ccccc1)CC1(C(=O)N[C@H]2CCc3ccccc3N(CC(=O)O)C2=O)CCCC1
inactive: max response [1] -3.46% | outcome [2] | outcome [3] | max response [4] -2.38% | max response [5] 3.76% | outcome [6] | Potency [7] | Potency [8] | Potency [9] | Potency [10] | Potency [11] | Potency [12]

CC(C)(O)c1ccc2c(c1)C(=O)CC1[C@](C)(CO)CCC[C@]21C (stereo partly specified)
inactive: max response [1] -1.72% | outcome [2] | outcome [3] | max response [4] -6.05% | max response [5] -3.87% | outcome [6] | Potency [7] | Potency [8] | Potency [9] | Potency [10] | Potency [11] | Potency [12]

C[C@@H]1C/C=C/C=C\C=C\C=C\[C@H](O[C@@H]2O[C@H](C)[C@@H](O)[C@H](N)[C@@H]2O)C[C@@H]2O[C@](O)(C[C@@H](O)C[C@H]3O[C@@H]3/C=C/C(=O)O1)C[C@H](O)[C@H]2C(=O)O
inactive: max response [1] 2.84% | outcome [2] | outcome [3] | max response [4] 3.12% | max response [5] -11.8% | outcome [6] inactive [at 17.4 µM] | Potency [7] | Potency [8] | Potency [9] | Potency [10] | Potency [11] | Potency [12]

CC1=C2C=C(CO)C(CO)CCC2(C)CCC1=O (stereo unspecified)
inactive: max response [1] -3.34% | outcome [2] | outcome [3] | outcome [4] | max response [5] -1.32% | outcome [6] | Potency [7] | Potency [8] | Potency [9] | Potency [10] | Potency [11] | Potency [12]

NCc1c[nH]c(=S)n1C1CCc2c(F)cc(F)cc2C1 (stereo unspecified)
inactive: max response [1] -1.6% | outcome [2] | outcome [3] | max response [4] -6.7% | outcome [5] | outcome [6] | Potency [7] | Potency [8] | Potency [9] | Potency [10] | Potency [11] | Potency [12]

O=C(c1ccc(NS(=O)(=O)c2cccc3cccnc23)cc1)N1CCN(CC2CC2)CC1
inactive: max response [1] -4.28% | outcome [2] | outcome [3] | max response [4] -0.69% | max response [5] 0.212% | outcome [6] | Potency [7] | Potency [8] | Potency [9] | Potency [10] | Potency [11] | Potency [12]

CCC/C=C/C(=O)O[C@H]1CC(C)(C)CC2[C@]13[C@H](O)O[C@@]21CCC2[C@@]4(C)CC[C@H](O[C@@H]5O[C@H](C(=O)O)[C@@H](O)[C@H](O[C@@H]6O[C@H](CO)[C@H](O)[C@H](O)[C@H]6O[C@@H]6O[C@@H](C)[C@H](O)[C@@H](O)[C@H]6O[C@@H]6OC[C@](O)(CO)[C@H]6O)[C@H]5O[C@@H]5O[C@H](CO)[C@H](O)[C@H](O)[C@H]5O)C(C)(C)C4CC[C@@]2(C)[C@]1(C)C[C@H]3OC(C)=O (stereo partly specified)
inactive: max response [1] -6.81% | outcome [2] | outcome [3] | max response [4] 6.11% | max response [5] 0.954% | outcome [6] inactive [at 9.27 µM] | outcome [7] inactive [at 9.27 µM] | activity change, negative = cytotoxicity [8] -4.15% [at 6.55 µM] | activity change, negative = cytotoxicity [10] 2.37% [at 6.55 µM] | activity change, negative = cytotoxicity [11] 2.55% [at 6.55 µM] | activity change, negative = cytotoxicity [12] -1.33% [at 6.55 µM]

O=C(O)CCc1cc2ccoc2cc1O[C@@H]1O[C@H](CO[C@@H]2OC[C@](O)(CO)[C@H]2O)[C@@H](O)[C@H](O)[C@H]1O
inactive: max response [1] -5.99% | outcome [2] | outcome [3] | max response [4] 9.81% | max response [5] -2.27% | outcome [6] inactive [at 17.4 µM] | Potency [7] | Potency [8] | Potency [9] | Potency [10] | Potency [11] | Potency [12]

CC1(CCC(=O)O)C(=O)C=CC23CC4CC(OC4(C)C2O)C13 (stereo unspecified)
inactive: max response [1] 3.62% | outcome [2] | outcome [3] | max response [4] 2.02% | outcome [5] | outcome [6] | Potency [7] | Potency [8] | Potency [10] | Potency [11] | Potency [12]

CCc1c(CC(N)=O)c2cc(OCCCP(=O)(O)O)ccc2n1Cc1ccccc1
inactive: max response [1] -8.49% | outcome [2] | outcome [3] | outcome [4] | max response [5] -4.64% | outcome [6] | Potency [7] | Potency [8] | Potency [9] | Potency [10] | Potency [11] | Potency [12]

COc1cc(C(O)C(CO)Oc2ccc(CCCO[C@@H]3O[C@@H](C)[C@H](O)[C@@H](O)[C@H]3O)cc2OC)ccc1O (stereo partly specified)
inactive: outcome [1] | outcome [2] | outcome [3] | outcome [4] | max response [5] -2.23% | outcome [6] inactive [at 17.4 µM] | Potency [7] | Potency [8] | Potency [9] | Potency [10] | Potency [11] | Potency [12]

CNC(=O)COC(=O)NCCC1CCN(c2cccc(C)n2)CC1
inactive: max response [1] -5.78% | outcome [2] | outcome [3] | max response [4] 9.28% | max response [5] -5.35% | outcome [6] | Potency [7] | Potency [8] | Potency [9] | Potency [10] | Potency [11] | Potency [12]

Cc1cc(O)c(C(C)C)cc1O[C@@H]1O[C@H](CO)[C@@H](O)[C@H](O)[C@H]1O
inactive: max response [1] -11.2% | outcome [2] | outcome [3] | outcome [4] | max response [5] 1.36% | outcome [6] | Potency [7] | Potency [8] | Potency [9] | Potency [10] | Potency [11] | Potency [12]

CCC(CCO[C@@H]1O[C@H](CO[C@H]2OC[C@](O)(CO)[C@H]2O)[C@@H](O)[C@H](O)[C@H]1O)C(C)(C)O (stereo partly specified)
inactive: max response [1] -2.81% | outcome [2] | outcome [3] | outcome [4] | max response [5] 1.97% | outcome [6] inactive [at 17.4 µM] | Potency [7] | Potency [8] | Potency [10] | Potency [11] | Potency [12]

O=C(O)C[C@@H](NC(=O)c1cc(-c2ccc(-c3ccncc3)cc2)cs1)c1ccccc1
inactive: max response [1] 1.97% | outcome [2] | outcome [3] | max response [4] 4.03% | max response [5] 1.34% | outcome [6] | Potency [7] | Potency [8] | Potency [9] | Potency [10] | Potency [12]

O=C1C[C@@H](c2ccc(O)cc2)Oc2cc(O)ccc21
inactive: max response [1] -9.15% | outcome [2] | outcome [3] | max response [4] 3.42% | max response [5] 1.22% | outcome [6] | Potency [7] | Potency [8] | Potency [9] | Potency [10] | Potency [11] | Potency [12]

CC(=O)O[C@H]1[C@H](C)[C@@H](O)[C@H]2[C@@H]1C=C(C(=O)O)[C@H]1C[C@@H]3[C@H]([C@H]21)[C@H]1C(=O)O[C@@H]2CC[C@@]3(C)O[C@]1(O)[C@@H]2C
inactive: max response [1] -0.589% | outcome [2] | outcome [3] | max response [4] 7.8% | outcome [5] | outcome [6] inactive [at 17.4 µM] | Potency [7] | Potency [8] | Potency [9] | Potency [10] | Potency [11] | Potency [12]

CC(C)c1nc(N(C)S(C)(=O)=O)nc(-c2ccc(F)cc2)c1/C=C/[C@@H](O)C[C@@H](O)CC(=O)O
inactive: outcome [2] | outcome [3] | outcome [4] | max response [5] 0.504% | outcome [6] | Potency [7] | Potency [8] | Potency [9] | Potency [10] | Potency [11] | Potency [12]
active: Potency [1] 16.4 µM

C[C@@H]1CC[C@H]2C(C)(C)[C@H](O)[C@H](O)C[C@]2(C)[C@@]12Cc1c(O)cc3c(c1O2)CNC3=O
inactive: outcome [1] | outcome [2] | outcome [3] | outcome [4] | max response [5] 3.46% | outcome [6] | Potency [7] | Potency [8] | Potency [9] | Potency [10] | Potency [11] | Potency [12]

COc1cc([C@H]2OC[C@]3(OC(C)=O)[C@@H](c4ccc(O[C@@H]5O[C@H](CO)[C@@H](O)[C@H](O)[C@H]5O)c(OC)c4)OC[C@H]23)ccc1O
inactive: outcome [1] | outcome [2] | outcome [3] | outcome [4] | max response [5] 4.83% | outcome [6] inactive [at 17.4 µM] | Potency [7] | Potency [8] | Potency [9] | Potency [10] | Potency [11] | Potency [12]

CC1=C2[C@@H]([C@H](C)CC[C@H]2/C=C(\C)C(=O)O)[C@H](O)C1
inactive: max response [1] 0.252% | outcome [2] | outcome [3] | max response [4] 3.15% | max response [5] 3.16% | outcome [6] | Potency [7] | Potency [8] | Potency [9] | Potency [10] | Potency [11] | Potency [12]

C=C1CC2[C@]3(C)C(=C(O)C(=O)[C@@]2(C)[C@]2(C(=O)OC)C(=O)C(C)OC(=O)[C@@]12C)C(C)(C)C(=O)CC3O (stereo partly specified)
inactive: max response [1] -4.87% | outcome [2] | outcome [3] | outcome [4] | max response [5] 0.571% | outcome [6] inactive [at 17.4 µM] | Potency [7] | Potency [8] | Potency [9] | Potency [10] | Potency [11] | Potency [12]

C/C=C/C=C/C=C/C(=O)O[C@@H]1[C@@H](OC)C2=C(C(=O)N(C(C)C(=O)O)C2)[C@@]2(C)CCCC(C)(C)[C@H]12 (stereo partly specified)
inactive: max response [1] -1.32% | outcome [2] | outcome [3] | max response [4] 5.59% | max response [5] 0.76% | outcome [6] inactive [at 17.4 µM] | Potency [7] | Potency [8] | Potency [9] | Potency [10] | Potency [11] | Potency [12]
